Screens from PubChem.
NS1 inh: inhibitors of influenza NS1 protein function; 270,000 compounds, 0.4% hits; Potency, µM (series often up to 46.1 µM), for the others: top-dose activity, positive = more growth; calls by dose curve; further: actives are rising curves; nearly all actives have a fitted effect of over 50% in size
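Read-out: OD600 growth recovery of NS1-expressing budding yeast. Cells grown overnight at 30C in -URA glucose medium, washed, resuspended and diluted 1:100 in 2% galactose assay medium, pH 6.0. Same strain lacking NS1 served as positive control.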
Sm TGR block: blocks Schistosoma mansoni thioredoxin glutathione reductase | 360,000 compounds, 3% hits | purified TGR, DTNB reduction, TNB absorbance 405 nm | AID 485364 | Q962Y6 | Potency, µM (top dose mostly 114 µM), inactives show at the highest dose activity change, negative = inhibition, usual class: inhibitors; further: on the % scale 0 is the no-effect control and ±100 the full control effect; nearly all actives have a fitted effect of over 60% in size
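Kinetic colorimetric format: TGR-catalysed, NADPH-driven DTNB reduction monitored via TNB absorbance. Enzyme dispensed at 20 nM; compound exposure 15 min at room temperature before reaction start.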
AMA1-RON2 inh: AMA1-RON2 (P. falciparum) interaction inhibition; 360,000 compounds, 0.2% hits; Potency, µM (titrated, usually from 58.2 µM), inactives show at the top dose activity change, negative = inhibition, hits mostly inhibitors; AlphaScreen AMA1-biotinylated RON2 peptide binding; AID 720542;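 further: 0% = vehicle wells and -100% = peptide control; nearly all actives have a fitted effect of over 45% in size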
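AMA1 (3D7) with his tag at 25 nM final met compounds first, then biotinylated RON2 peptide at 25 nM; detection used donor plus acceptor beads, 10 µg/mL apiece, read by AlphaScreen after 30 min at room temperature.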
Pf growth 48h: P. falciparum growth inhibition at 48 hours (one generation). 310,000 compounds, 5.9% hits. Potency, µM (series often up to 28.7 µM), inactives show at the top dose activity change, negative = inhibition, hits mostly inhibitors. AID 504832. P. falciparum luciferase growth in erythrocytes, 48 h; further: on the % scale 0 is the no-effect control and ±100 the full control effect
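Read-out is firefly luciferase luminescence from an integrated reporter in P. falciparum, so falling signal marks reduced parasite growth. Infected erythrocytes were at 2% hematocrit and 0.1% parasitemia (final) in Albumax-supplemented RPMI 1640.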
Pf growth 96h: inhibits malaria parasite growth, 96 h | P. falciparum luciferase reporter growth, 96 h | Potency, µM (highest dose often 28.7 µM), inactives show top-dose activity change, negative = inhibition, hits mostly inhibitors | 320,000 compounds, 6.9% hits | AID 504834; further: on the % scale 0 is the no-effect control and ±100 the full control effect
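Compounds incubated with erythrocytes infected by luciferase-expressing P. falciparum (2% hematocrit, 0.05% parasitemia final) for 96 hours, 37 C in 5% CO2. Growth inhibition scored as decreased luciferase luminescence.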
Numbers without * were called inactive; ? = inconclusive; nt = no result given; [ ] = remark or other dose. Most compounds without a hit are left out; they make up all but 11% or so of the library. Unless noted, the call rests on the fitted dose curve; in most records, active means well fitted curve in the direction sought with a large enough effect; inconclusive means small, poorly fitted or top-dose-only effect, or another doubt; inactive means no such curve, though single readings can be large; an effect the other way counts as inactive or inconclusive. Potency means the concentration at half of the fitted maximal effect.

SMILES | NS1 inh | Sm TGR block | AMA1-RON2 inh | Pf growth 48h | Pf growth 96h
CC1CCN(C(=O)CN2CCSc3ccccc32)CC1 | nt | 3.5% | nt | nt | nt
Cc1ccc(Cn2ccc(NC(=O)c3cc(C4CC4)on3)n2)cc1 | -44.3% | 2.2% | 2.3% | ? | -25.1%
Cc1cccc(NC(=O)c2cc(S(=O)(=O)N3CCc4ccccc43)ccc2F)c1C | nt | 7.6% | nt | nt | nt
O=C(Nc1cccc(-c2ccc(F)cc2)c1)C1CCCN(Cc2cccnc2)C1 (stereo not given) | 1.8% | -1.5% | -9.9% | ? | -26.7%
CCC1=NN2C(=N)/C(=C\c3ccc(OCCOc4ccc(NC(C)=O)cc4)cc3)C(=O)N=C2S1 | 0.8% | 7.1% | 9.4% | -24.2% | -28.6%
CCOC(=O)c1c(N)sc(N)c1C(=O)OCC | 9.2% | 3.4% | 46.0% | ? | -5.4%
COc1ccc(C2c3cccn3CCN2S(=O)(=O)c2ccccc2[N+](=O)[O-])cc1OC (stereo not given) | nt | -28.4% | nt | nt | nt
COc1ccc2[nH]c(C(=O)N3CCCN(Cc4ccc(F)cc4)CC3)cc2c1 | -31.3% | -2.2% | -8.1% | 49.3% | 43.2%
COc1ccc([N+](=O)[O-])cc1NC(=S)Nc1ccccc1 | -2.3% | 28.2µM* | -0.4% | nt | -0.2%
O=C(Cn1ncc2c([nH]c3ccccc32)c1=O)NCCCN1CCN(c2ccc(F)cc2)CC1 | nt | 8.8% | nt | nt | nt
O=C(CSc1nc2ccccc2c(=O)n1CC1CCCO1)NCC1CCCO1 (stereo not given) | 1.8% | 12.2% | 0.8% | -12.2% | 5.22µM*
CSc1cccc(NC(=O)c2c(Cl)cnn2C)c1 | -14.1% | -5.7% | -15.9% | 53.2% | 18.6%
COc1ccc(CN2CCNC(=O)C2CC(=O)NCCc2nc(C)c(C)s2)cc1C (stereo not given) | 8.5% | ? | 21.5% | -14.6% | -27.4%
CC(=O)NC(c1ccco1)c1ccc2cccnc2c1O (stereo not given) | -77.6% | -18.3% | ? | 10.4µM* | 6.6%
CCOc1ccc(-n2c(SCC(=O)N3CCCc4ccccc43)nc3c([nH]c4ccccc43)c2=O)cc1 | nt | 11.3% | nt | nt | nt
CCOc1c2ccccc2nn1CCO | nt | -10.8% | 30.7% | -21.9% | 130.1%
Cc1ccc2c(c1)c(=O)c1c3n2CCN(C(=O)CCl)C3CC1 (stereo not given) | 5.5% | 3.16µM* | -1.3% | nt | 5.22µM*
COc1ccc(CN2CCN(C(=O)c3cccc(OC)c3OC)CC2)cc1OC | nt | 0.8% | 9.1% | 7.1% | -16.9%
Cc1ccccc1Nc1nn2c(=O)c3ccccc3nc2s1 | 1.8% | 14.5% | 0.0% | 80.0% | 2.62µM*
CCOc1ccc(NC(=O)CC2C(=O)NCCN2C(=O)Nc2ccccc2)cc1 (stereo not given) | -3.4% | 3.6% | -3.0% | 4.9% | 14.7µM*
Cc1ccc(S(=O)(=O)N2CCN(c3ccccc3)CC2)s1 | nt | nt | -4.6% | nt | nt
COc1cc(CN2CCN(C(=O)c3cccc4ccccc34)CC2)cc(OC)c1O | -5.7% | 6.31µM* | -7.3% | -0.3% | 14.7µM*
Cc1cc(C(=O)CSc2nnc(-c3cccc(F)c3)n2N)c(C)n1Cc1ccc2c(c1)OCO2 | ? | -4.9% | ? | 11.7µM* | 16.5µM*
O=C(CN1CCN(S(=O)(=O)c2ccccc2Cl)CC1)NCC1(N2CCOCC2)CCCCC1 | nt | -5.5% | -8.4% | 11.7µM* | ?
Cn1ncc([N+](=O)[O-])c1C(=O)NC1CCCCC1 | -0.1% | -6.9% | -15.8% | 22.9% | 21.6%
SMILES | NS1 inh | Sm TGR block | AMA1-RON2 inh | Pf growth 48h | Pf growth 96h
CN(CC(=O)Nc1ccc(S(=O)(=O)N2CCCC2)cc1)Cc1ccc(Cl)cc1 | -19.1% | -11.7% | 5.4% | ? | 8.28µM*
COC(=O)C1CCN(c2nc3ccccc3nc2C(C#N)C(=O)NCCc2ccccc2)CC1 (stereo not given) | -8.0% | 8.7% | -3.2% | -2.1% | 14.7µM*
COc1ccc2nc(Nc3nc(CSc4nc5ccccc5[nH]4)cc(=O)[nH]3)nc(C)c2c1 | ? | -9.7% | -5.5% | ? | 10.4µM*
CCOc1ccccc1NC(=S)N1C2CCC1CC(NC(=O)NC13CC4CC(CC(C4)C1)C3)C2 (stereo not given) | 19.2% | 3.9% | 3.1% | ? | ?
CC(C)C(=O)Nc1ccc(Oc2ccc3c(c2)C(=O)NC3=O)cc1 | 4.0% | 12.5% | 6.3% | 30.7% | -16.0%
O=C1CCCC/C1=C/NCc1ccccc1 | nt | 4.2% | 8.2% | 2.4% | -2.6%
CCC(=O)Nc1ccc(C(=O)CSc2nnc(-c3ccc(NS(C)(=O)=O)cc3)n2C)cc1OC | 2.7% | 4.0% | 2.6% | -19.2% | 0.465µM*
CCCCCCSc1cc(-c2nc3ccc(C)cn3c2NCc2ccccc2)ccc1OC | nt | 4.5% | 34.9% | 4.15µM* | 10.4µM*
COc1cc(F)ccc1-c1csc(C(O)c2ccccc2)n1 (stereo not given) | nt | nt | 15.7% | nt | nt
COc1ccc(/C=N/NC(=O)NC23CC4CC(CC(C4)C2)C3)c(OC)c1 | -5.0% | -2.1% | 0.3% | 8.28µM* | ?
CCCCc1nc2cc(C(=O)NCc3ccccn3)ccc2o1 | 0.6% | -0.5% | 91.0% | -9.6% | 11.7µM*
O=C(CN1CCN(c2ccccn2)CC1)Nc1ccc(Cl)c(C(F)(F)F)c1 | 0.9% | 0.0% | -0.9% | 72.9% | 24.6%
O=C(COc1coc(CN2CCN(Cc3ccccc3)CC2)cc1=O)Nc1ccccc1 | nt | -6.2% | -3.5% | -9.2% | -19.9%
Cc1ccc(C)c(N2CCN(C(=O)c3ccc(CS(=O)(=O)c4ccccc4C)o3)CC2)c1 | 8.3% | 25.1µM* | -18.1% | ? | ?
CCSc1nnc(NC(=O)C2Cc3ccccc3CN2C(=O)c2ccco2)s1 (stereo not given) | 1.0% | 31.6µM* | 13.7% | -28.1% | 22.9%
Cc1ccc2c(c1)c1c3n2CCN(C(=O)CN2CCN(C)CC2)C3CCC1 (stereo not given) | -2.7% | 0.0% | -22.7% | ? | nt
O=C(O)/C=C/C(=O)N(Cc1ccccc1)Cc1ccco1 | 1.3% | 3.3% | 14.7% | 18.1% | 42.8%
C1=C(c2ccccc2)CCNC1 | 4.6% | 1.0% | -5.8% | 5.9% | 21.5%
CCc1ccccc1Nc1nn2c(=O)c3ccc(C(=O)NCc4cccs4)cc3nc2s1 | nt | -3.1% | nt | 9.28µM* | 8.28µM*
CNC(=S)N(Cc1ccco1)Cc1cc2cc3c(cc2[nH]c1=O)OCCO3 | -4.7% | 14.1µM* | -12.2% | -15.0% | 0.0%
O=C(NCc1cccc(Br)c1)C1CC(c2ccc(C(F)(F)F)cc2)=NO1 (stereo not given) | nt | nt | 3.5% | nt | nt
C#Cc1ccc([C@@H]2C=C(C(=O)N3CCOCC3)O[C@H](OCCCCO)C2)cc1 | 1.9% | ? | 0.3% | ? | ?
CC(=O)c1ccc(N(CC(=O)NCCc2ccccc2)C(=O)c2csnn2)cc1 | 19.6% | -13.6% | -0.3% | ? | 9.28µM*
